Shown are actives, neighbours in structure and some others; about 8% of the full set was active somewhere.
KB-V1 MDR tox: kills drug-selected multidrug resistant KB-V1 cells. KB-V1 MDR cells viability, CellTiter-Glo, 72 h. Potency, µM (doses to about 46.1 µM), most hits filed as cytotoxic. actives 3.4% (n = 400,000); further: on the % scale 0 is the no-effect control and ±100 the full control effect; nearly all actives have a fitted effect of over 60% in size
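qHTS viability screen in drug-selected KB-V1 MDR cells: 72 h compound treatment at 37 degrees C, ATP luminescence end point.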
HT1080 IDH1KD tx: HT-1080 IDH1 knockdown cell toxicity (counter line). HT-1080 IDH1 knockdown viability, ATP luminescence, 48 h. Potency, µM (highest dose often 46.1 µM), for inactives: at the top dose activity, negative = toxicity, hits mostly cytotoxic. actives 2% (n = 360,000). AID 686971;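 further: 0% = DMSO wells and -100% = cell-free medium wells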
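HT-1080-IDH1KD cells (IDH1 knocked down), 750/well in RPMI with 5% FBS, treated with compound 48 h at 37 degrees C. Viability by CellTiter-Glo luminescence, normalised to DMSO and no-cell wells; concentration-response curves classed.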
HT1080NT lethal: kills 2HG-producing HT-1080-NT fibrosarcoma cells | HT-1080-NT fibrosarcoma viability, CellTiter-Glo ATP luminescence, 48 h | Potency, µM (doses to about 46.1 µM), for inactives: at the top dose activity, negative = less viability, hits mostly cytotoxic | actives 1.6% (n = 360,000) | AID 686970;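 further: NT is the 2HG producing partner of a matched IDH1 knockdown line; 0% = DMSO-treated cells and -100% = media-only wells without cells; nearly all actives have a fitted effect of over 55% in size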
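Read-out is CellTiter-Glo luminescence after 10 minutes at room temperature, following 48 hours' compound treatment of HT-1080-NT cells (750 cells/well, RPMI, 5% FBS, 37 degrees C).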
KB-3-1 tox: kills parental KB-3-1 adenocarcinoma cells | actives 1.4% (n = 400,000) | Potency, µM (series often up to 46.1 µM), most hits filed as cytotoxic | KB-3-1 viability, CellTiter-Glo ATP luminescence, 72 h; further: on the % scale 0 is the no-effect control and ±100 the full control effect; nearly all actives have a fitted effect of over 60% in size
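Cytotoxicity in the drug-sensitive parental line KB-3-1 was scored as loss of CellTiter-Glo luminescence following 72 h incubation with compound. Values come from curve fitting of normalized concentration-response data.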
MCF10A rerep: inducers of DNA re-replication in MCF 10A breast cells; MCF 10A DNA re-replication, Hoechst nuclear intensity, 48 h; Potency, µM (series often up to 46.1 µM), without a hit: top-dose activity, positive = re-replication, actives largely listed as activators; actives 2.9% (n = 350,000); further: % of control where 0% means no effect; nearly all actives have a fitted effect of over 50% in size
SW480 rereplic: inducers of DNA re-replication in SW480 colon cancer cells | SW480 DNA re-replication, Hoechst DNA content imaging, 48 h | Potency, µM (titrated, usually from 46.1 µM), for the others: at the highest dose re-replication activation, hits mostly activators | actives 1.8% (n = 340,000) | AID 624297; further: % of control where 0% means no effect; nearly all actives have a fitted effect of over 55% in size
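Image-based read-out: total Hoechst fluorescence of nuclei (405 nm excitation, 500-530 nm emission), with hits raising the fraction of high-intensity nuclei. SW480 colon cells incubated 48 hr with compounds at 37 C.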
* marks the source's active call; other numbers are inactive results; i = inactive; ? = inconclusive; nt = not tested or not shown; [ ] = remark or other dose. The call rests on the fitted dose curve; in most records, active means well fitted curve in the direction sought with a large enough effect; inconclusive means small, poorly fitted or top-dose-only effect, or another doubt; inactive means no such curve, though single readings can be large; an effect the other way counts as inactive or inconclusive. Potency means the concentration at half of the fitted maximal effect.

SMILES | KB-V1 MDR tox | HT1080 IDH1KD tx | HT1080NT lethal | KB-3-1 tox | MCF10A rerep | SW480 rereplic
Cn1c(SCc2c(F)cccc2Cl)nnc1-c1cccs1 | i | -3.9% | 1.7% | ? | 6.51µM* | ?
O=[N+]([O-])c1c(NCCCO)cc(SCc2ccco2)c2nonc12 | i | ? | -25.4% | i | ? | ?
C[C@]12C=C[C@H](O)CC1=CCC1C2CC[C@@]2(C)C1CCC21OCCO1 (some centres undefined) | ? | -14.3% | -14.1% | i | 20.6µM* | ?
CN(C)c1nc(N)nc(CSc2nc3cc(Cl)ccc3o2)n1 | i | 23.4% | 5.9% | i | 3.7% | 4.4%
Cc1cc(Cl)ccc1OCC(=O)N1CC(C)CC(C)C1 (centres undefined) | ? | -18.9% | 1.0% | i | 2.8% | 4.4%
CCC1CCCCN1S(=O)(=O)c1ccc(C(=O)Nc2nnc(-c3cccs3)o2)cc1 (centres undefined) | 5.01µM* | 14.1µM* | 8.91µM* | ? | ? | ?
CCN(CC)CCNc1ncnc2c1sc1nc(N3CCCC3)c3c(c12)CC(C)(C)OC3 | i | 18.4µM* | 16.4µM* | i | 20.6µM* | 14.2%
COc1cc(C)ccc1OCCSc1nc2ccc(NC(C)=O)cc2s1 | i | nt | nt | i | nt | nt
Cc1c(C(=O)NCc2cccc(C(F)(F)F)c2)sc(=O)n1Cc1ccc(S(=O)(=O)N(C)C)cc1 | ? | -27.3% | -7.1% | ? | nt | nt
COc1ccc(-c2csc(NC(=O)CSc3nnc(Nc4ccccc4C)s3)n2)cc1 | i | 20.6µM* | 20.6µM* | i | ? | 5.8µM*
COC(=O)C12OCC34C(CC5C(C)=C(O)C(=O)CC5(C)C3C(O)C1O)OC(=O)C(OC(=O)C=C(C)C)C24 (centres undefined) | 7.31µM* | 0.0366µM* | -26.4% | 0.206µM* | ? | ?
CC(=O)N1c2ccc(S(=O)(=O)N3CCC(C(=O)Nc4ccc(F)cc4)CC3)cc2CC1C (centres undefined) | i | -13.8% | -1.5% | i | 5.4% | -4.6%
CCOc1ccc(S(=O)(=O)N(CC(=O)Nc2ccc3c(c2)OCO3)c2ccccc2)cc1 | i | nt | nt | i | nt | nt
Cc1cccc(-n2ccnc2SCC(=O)Nc2cc(C)on2)c1 | i | 15.1% | 17.9% | i | -12.5% | -8.6%
COc1ccc(OC)c(CNC(=O)c2ccccc2NC(=O)c2nsc3ccccc23)c1 | i | nt | nt | i | nt | nt
Cc1cc2c(cc1C)NC(CC(=O)Nc1ccccc1SC(F)(F)F)C(=O)N2 (centres undefined) | i | nt | nt | i | nt | nt
CC(C)[C@H]1c2ccc(F)cc2CC[C@@]1(CCN(C)CCCc1nc2ccccc2[nH]1)OC(=O)C1CC1 | 20.6µM* | nt | nt | ? | nt | nt
Cc1ccccc1Nc1scc(-c2ccc(Cl)cc2)[n+]1-c1ccccc1C | i | -3.8% | -4.5% | 9.2µM* | ? | -8.0%
CC1(C)Cc2c(sc3nnn(Cc4ccc(Cl)cc4)c(=O)c23)CO1 | 6.51µM* | -1.1% | 4.2% | ? | 27.5% | 19.9%
CCN(CC)C(=S)SCC(=O)c1ccc(F)cc1 | 18.4µM* | ? | ? | ? | ? | ?
COC(=O)CCCCCn1c(-c2ccccc2)cn2c3c(=O)n(C)c(=O)n(C)c3nc12 | i | nt | nt | i | nt | nt
CCOc1ccccc1CNC(=O)C1CCN(c2nc3ccccc3nc2C(F)(F)F)CC1 | i | nt | nt | i | nt | nt
Cc1nc(SCc2nc3ccc(Br)cc3[nH]2)c2oc3ccccc3c2n1 | i | nt | nt | i | ? | -3.7%
N#CCCN1CCN(C(=S)c2ccc(-c3cc(Cl)ccc3Cl)o2)CC1 | 6.51µM* | -0.4% | -10.6% | i | 7.6% | 2.1%
CN(C)CCCn1c2c3ccccc3ccc2c2oc(=O)c3ccccc3c21 | ? | -26.3% | -1.3% | ? | 3.66µM* | 18.4µM*
SMILES | KB-V1 MDR tox | HT1080 IDH1KD tx | HT1080NT lethal | KB-3-1 tox | MCF10A rerep | SW480 rereplic
CCOc1ccccc1OCCN1CCC(Cc2ccccc2)CC1 | i | -17.2% | -2.7% | i | 18.1% | 16.3%
CCN(Cc1ccccc1)c1ccc(/C=N/NS(=O)(=O)c2cccc([N+](=O)[O-])c2)cc1 | 16.4µM* | -2.1% | -10.3% | i | ? | -0.3%
Cc1ccc(C)c(NC(=O)CSc2c(C)cnc3c2c(=O)n(C)c(=O)n3C)c1 | i | nt | nt | i | nt | nt
CC(=O)c1cccc(-c2ccnc3c2CC(C(=O)NCc2ccc(N4CCN(C)CC4)cc2)O3)c1 (centres undefined) | i | -8.9% | -12.2% | i | nt | nt
CCOc1ccccc1NC(=O)c1nc[nH]c1C(=O)Nc1ccccc1OCC | i | -3.2% | -4.7% | ? | ? | 20.6µM*
O=C(c1cccc([N+](=O)[O-])c1)N1c2ncnn2C2(CCCCC2)[C@@H]2CCCC[C@@H]21 | i | nt | nt | i | nt | nt
CCOc1ncccc1C(=O)N1CCCSC1=Nc1ccc(C(C)=O)cc1 | i | -4.7% | -1.8% | i | 0.92µM* | 8.2%
C=CCN1C(=O)/C(=C/c2ccc(O)c(OC)c2)S/C1=N/c1nccs1 | 14.6µM* | ? | -2.4% | i | 18.4µM* | ?
COc1ccc(C)cc1NC(=O)C(Sc1nnc2ccccn12)c1ccccc1 (centres undefined) | 3.26µM* | -5.8% | -2.6% | i | 0.0% | -1.7%
CC(=O)c1ccc(NC(=O)c2ccc(CN3C(=O)CCn4nc(C)cc43)cc2)cc1 | i | nt | nt | i | nt | nt
COc1cc2c(cc1OC)C(c1cccs1)N(C(=O)C(C)C)CC2 (centres undefined) | 14.1µM* | -15.7% | -9.2% | ? | 1.2% | 3.6%
CCc1noc2nc(C)n(CC(=O)O)c(=O)c12 | i | nt | nt | i | nt | nt
CSc1nc2ncc(-c3ccsc3)c(N)n2n1 | i | 0.0% | 3.2% | i | -1.2% | -0.7%
CCN(CC)c1ccc(/C=C/C(=O)C2C(=O)C=C(C)OC2=O)cc1 (centres undefined) | ? | -5.0% | -14.5% | i | 18.4µM* | ?
Cc1cccc(OCc2nc(CC(=O)Nc3ccc(C)c(C)c3)cs2)c1 | i | nt | nt | i | nt | nt
CC(=O)c1ccc(Nc2cc(C)nc3c(C)cccc23)cc1 | 2.91µM* | 3.66µM* | 5.17µM* | i | 23.1µM* | 1.16µM*
Cc1nc(N)nc(N)c1/C=C/C(C)(C)c1ccc(Cl)cc1 | ? | 0.0082µM* | 0.0291µM* | ? | ? | 5.2%
COc1ccc(C(=O)N/N=C/c2ccccc2OC(=O)c2ccccc2)cc1 | 13µM* | 4.11µM* | 4.61µM* | 18.4µM* | ? | ?
Nc1c(C(=O)Nc2ccccc2)sc2nc(N3CCOCC3)c3c(c12)CCCC3 | i | -4.5% | -0.3% | i | nt | nt

Screens deposited in PubChem by National Center for Advancing Translational Sciences (NCATS).
